Laboratory results published in PubChem BioAssay.
Active and inactive are the calls of the source. Unless noted, the rule behind the calls is not given here.

Key:
[1] = tested on: Wnt5a (protein binding on small-molecule microarray); test: small molecules binding Wnt5a protein – biophysical, small-molecule microarray, 635/667 nm fluorescence, primary screen (AID 1142); details: 635 nm fluorescence, higher = more signal;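 note: fluorescence read at 667 nm with signal to noise per printed feature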
[2] = ATP-based viability of Huh7 replicon cells – cell-based, CellTiter-Glo luminescence, basal, 48 h, cytotoxicity control for HCV replication inhibitor project, primary screen (AID 1143); details: higher = more signal, called active from +8 up or from −8 down;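 note: Huh7 hepatoma cells carrying a hepatitis C replication reporter with no stimulus; test concentration not given here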
[3] = Pseudomonas biofilm growth suppression – PAO1 strain, BacTiter-Glo luminescence, LB-PBS, primary screen (AID 1144); details: P. aeruginosa PAO1 biofilm, 12 h, higher = more signal
[4] = basal CRE-LacZ reporter activity in PC12 – cell-based, unstimulated, primary screen (AID 1145); details: no forskolin, luminescence, 4.5 h, higher = more signal, called active from +8 up or from −8 down
[5] = forskolin-driven CRE-LacZ activity in PC12 – cell-based, CRE-LacZ reporter, forskolin-stimulated, primary screen (AID 1146); details: luminescence, 4.5 h, higher = more signal, called active from +8 up or from −8 down;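 note: PC12 cells with 6xCRE LacZ reporter stimulated by forskolin 10 µM; beta-galactosidase reporter signal reflecting CREB driven transcription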
[6] = target: Streptavidin (Streptomyces avidinii) (UniProt P22629); test: compounds binding control protein streptavidin – biophysical, small-molecule microarray, 635/667 nm fluorescence, artefact control for SMM compound annotation, primary screen (AID 1147); details: higher = more signal;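 note: signal reflects streptavidin binding to arrayed compounds as a control protein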
[7] = probe aInhba binding on compound microarray – biochemical, small-molecule microarray, 635/667 nm fluorescence, primary screen (AID 1148); details: higher = more signal;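 note: score merges 667nm spot fluorescence with signal-to-noise for antibody binding to printed compounds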
Torsin-1A (Homo sapiens) [8] = target: Torsin-1A (Homo sapiens) (UniProt O14656); test: TOR1A wild-type binding on microarray – cell lysate, small-molecule microarray, lysate, 635/667 nm, primary screen (AID 1149); details: COS7 hTOR1A-WT lysate, 635 nm fluorescence, higher = more signal
Torsin-1A (Homo sapiens) [9] = target: Torsin-1A (Homo sapiens) (UniProt O14656); test: torsin A mutant lysate binding on microarrays – cell lysate, small-molecule microarray, COS7 lysate, 635/667 nm fluorescence, primary screen (AID 1150); details: COS7 hTOR1A mutant lysate, 635 nm fluorescence, higher = more signal;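 note: score pools 667 nm emission and signal to noise measuring lysate protein binding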
[10] = tested on: Sonic hedgehog protein (Shh); test: Sonic hedgehog microarray binding compounds – biochemical, small-molecule microarray, 635/667 nm fluorescence, primary screen (AID 1151); details: 635 nm fluorescence, higher = more signal;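 note: Shh protein binding to compounds spotted on small-molecule microarray slides; score combines spot fluorescence intensity with signal-to-noise across triplicate slides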

Torsin-1A (Homo sapiens), sequence (O14656 whole entry, looked up): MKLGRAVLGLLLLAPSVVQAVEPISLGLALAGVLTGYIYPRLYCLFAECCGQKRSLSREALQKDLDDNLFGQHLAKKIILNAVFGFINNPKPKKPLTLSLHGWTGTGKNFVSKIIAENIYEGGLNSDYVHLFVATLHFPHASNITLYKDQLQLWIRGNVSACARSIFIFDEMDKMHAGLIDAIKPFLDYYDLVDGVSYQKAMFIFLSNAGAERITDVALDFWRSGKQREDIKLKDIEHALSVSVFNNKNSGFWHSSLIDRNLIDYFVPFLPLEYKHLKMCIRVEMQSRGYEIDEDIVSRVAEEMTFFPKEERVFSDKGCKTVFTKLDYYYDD
Streptavidin (Streptomyces avidinii), sequence (P22629 whole entry, looked up): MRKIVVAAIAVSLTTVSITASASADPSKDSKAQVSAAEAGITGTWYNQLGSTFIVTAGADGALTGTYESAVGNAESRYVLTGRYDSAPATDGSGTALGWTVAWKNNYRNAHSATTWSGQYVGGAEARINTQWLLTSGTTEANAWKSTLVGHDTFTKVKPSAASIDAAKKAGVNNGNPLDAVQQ

Row | SMILES | composite z-score [1] | z-score [2] | z-score [3] | z-score [4] | z-score [5] | composite z-score [6] | composite z-score [7] | composite z-score (Torsin-1A (Homo sapiens) [8]) | composite z-score (Torsin-1A (Homo sapiens) [9]) | composite z-score [10]
1 | CN1C(=O)C2C=CC(C(O)c3ccc([N+](=O)[O-])cc3)N(Nc3ccccc3)C2C1=O (stereo not given) | 0.288 | 0.349 (inactive) | -0.898 (inactive) | 0.0535 (inactive) | -0.323 (inactive) | 1.65 | 0.179 | 0.0754 | 0.317 | -0.0538
2 | COC(=O)Cn1c(C(=O)N(C)C)cc2c1C[C@H]1CN(C(=O)c3ccccc3)[C@@](Cc3ccccc3)(C(=O)OC)[C@@H]21 | 0.135 | -0.273 (inactive) | -0.334 (inactive) | -0.189 (inactive) | -0.637 (inactive) | 0.822 | 0.105 | 0.263 | 0.541 | -0.535
3 | COc1ccc([Si](C)(C)[C@H]2[C@H](CC(=O)N3CCC[C@H]3CO)O[C@@]3(C(=O)N(Cc4cccc(N5CCCCC5=O)c4)c4ccccc43)[C@@H]2C)cc1 | -0.108 | -1.39 (inactive) | -0.00805 (inactive) | 2.88 (inactive) | -0.314 (inactive) | 0.233 | -0.128 | 0.593 | 0.812 | 2.01
4 | [N-]=[N+]=NCc1ccccc1[C@H]1OC(c2ccc(OCCCO)cc2)=N[C@@]1(Cc1ccccc1N=[N+]=[N-])C(N)=O | 0.395 | -1.38 (inactive) | -1.13 (inactive) | 0.0451 (inactive) | -0.697 (inactive) | 1.23 | 0.472 | 1.55 | 0.949 | 0.183
5 | C=C(COC)C(=O)CC[C@@H](OC(=O)c1ccccc1-c1ccccc1C(=O)O)c1ccccc1OCCO | 0.502 | -0.714 (inactive) | -0.693 (inactive) | 2.73 (inactive) | 15.8 (active) | -0.695 | -0.0762 | 1.49 | 0.0126 | 1.45
6 | CCCCC(=C=CC[C@@H](O)c1ccccc1OCCO)C[C@@H](O)c1ccccn1 | -0.11 | -0.675 (inactive) | -0.138 (inactive) | 2.72 (inactive) | -0.446 (inactive) | -0.231 | -0.024 | -0.245 | 0.495 | 0.897
7 | COC(=O)[C@@]1(Cc2ccc(OC)cc2)[C@H]2c3cc(C(=O)N(C)C)n(Cc4c(CO)[nH]cc(C)c4=O)c3C[C@H]2CN1C(=O)c1ccccc1 | -0.172 | -0.0137 (inactive) | -0.357 (inactive) | 1.15 (inactive) | 2.29 (inactive) | 0.27 | 0.0219 | 0.351 | 0.461 | -0.532
8 | C=C(CCCC)C(=O)CC[C@H](OC(=O)c1ccccc1-c1ccccc1C(=O)O)c1cccc(OCCO)c1 | -0.151 | -0.548 (inactive) | -0.77 (inactive) | 0.434 (inactive) | 5.04 (inactive) | -0.352 | -0.179 | 0.259 | 0.114 | 0.847
9 | CC(C)[Si]1(C(C)C)OCc2cc(-c3ccc(-c4ccc(Cl)c(Cl)c4)o3)nc(-c3ccc(Oc4ccccc4)cc3)c21 | -0.615 | -0.558 (inactive) | 0.457 (inactive) | 0.251 (inactive) | -0.835 (inactive) | -0.767 | -0.382 | -1.33 | -2.07 | -0.976
10 | COc1ccc([Si](C)(C)[C@H]2[C@H](CCO)O[C@@]3(C(=O)N(Cc4ccccc4)c4ccc(NC(=O)[C@H](C)O)cc43)[C@@H]2C)cc1 | 0.571 | -7.85 (inactive) | -1.29 (inactive) | 20.8 (active) | 1.12 (inactive) | 0.0684 | 0.0659 | 0.569 | 0.437 | 1.33
11 | C=C(C)C1CN([C@H](CO)c2ccccc2)C(=O)/C1=C\c1ccccc1 (stereo not given in full) | -0.0623 | -4.75 (inactive) | 1.3 (inactive) | 2.04 (inactive) | -0.391 (inactive) | -0.0971 | -0.0719 | 0.0321 | 0.343 | 0.633
12 | [N-]=[N+]=NCc1ccccc1C[C@@]1(C(N)=O)N=C(c2ccc(OCCCO)cc2)O[C@@H]1c1ccccc1N=[N+]=[N-] | 0.336 | -3.18 (inactive) | 1.33 (inactive) | 1.01 (inactive) | -0.626 (inactive) | 1.31 | -0.145 | 0.369 | 0.409 | -0.455
13 | COc1ccc([Si](C)(C)[C@@H]2[C@@H](CC(=O)N3CCC[C@H]3CO)O[C@]3(C(=O)N(Cc4cccc(N5C(=O)c6cccc7cccc5c67)c4)c4ccccc43)[C@H]2C)cc1 | 0.614 | -5.86 (inactive) | -0.334 (inactive) | 0.819 (inactive) | -1.41 (inactive) | 0.609 | -0.129 | 0.729 | 0.499 | 1.42
14 | C=CC[C@H](OC(=O)Nc1ccc(SC)cc1)c1ccc(O)c(F)c1 | -0.171 | -0.489 (inactive) | -0.459 (inactive) | 0.31 (inactive) | 5.56 (inactive) | -0.588 | -0.285 | -0.135 | -0.151 | 0.988
15 | COCCOC(=O)N1C(=O)[C@@]2(c3cc(C#CCCO)ccc31)[C@H](c1ccc(O)cc1)N1[C@H](c3ccccc3)[C@H](c3ccccc3)OC(=O)[C@H]1[C@@H]2C(=O)NC[C@H](O)c1ccccc1 | 0.0153 | -1.64 (inactive) | -0.718 (inactive) | 0.0776 (inactive) | -0.583 (inactive) | -0.331 | 0.0101 | 0.127 | -0.0807 | 1.03
